# Results published in the OligoGym collection.
# Molecular target: RPL19
# Assay: pooled miR-30 sensor sort-seq; sequence = guide strand
# Conditions: shRNA
# Further: reference of the scale not given here.
row,Sequence,sensor-assay potency score (higher = more potent)
1,ATTGGGGTCTAACCAGACCTTC,-1.59
2,TGTTTTTGAACACATTCCCCTT,-1.21
3,TTCATTGGTCTCATTGGGGTCT,0.294
4,AAGTCTTGATGATCTCCTCCTT,0.211

# Molecular target: RPL27
# Assay: as above
# Conditions: shRNA
row,Sequence,sensor-assay potency score (higher = more potent)
1,TATCTTTGATCTCTTGGCGATC,-1.37
2,TTTATCTTTGATCTCTTGGCGA,-0.218
3,ATATCCACAGAGTACCTTGTGG,-0.336
4,ATTGACGACAGTTTTGTCCAAG,-1.31
5,TTCACGATGACAGCTTTGCGTC,-0.995
6,TACACTTTCACAAAAGATTTTA,-0.949
7,TTGTTCTTGCCTGTCTTGTATC,-1.8
8,TCTCTCTTCAAACTTGACCTTG,-0.698
9,TTCTTCACGATGACAGCTTTGC,-0.801
10,TTATCTTTGATCTCTTGGCGAT,-0.525
11,AGGATCTCTGAAGACATCCTTA,-1.41
12,TTTAAGAGCAGGATCTCTGAAG,-0.365

# Molecular target: RPS27
# Assay: as above
# Conditions: shRNA
row,Sequence,sensor-assay potency score (higher = more potent)
1,TTTCACATCCATGAAGTAGGAA,0.096
2,TTGCTTTTCCTCCTGTAGGCTG,-0.847
3,TGAAGGAACATCCTTCTGTAAG,-1.76
4,TTCTTCTTGTGTTTCCTCTTCT,0.637
5,TTCACATCCATGAAGTAGGAAT,-1.13
6,TAAGCCTTGCTTTTCCTCCTGT,0.376
7,TCCTCTTCTCCTCTTCTGGAGA,-1.67
8,TGGTGATTTTATAGCATCCTGG,-1.63
9,TTCCTCTTCTCCTCTTCTGGAG,-0.516
10,TGATTTTATAGCATCCTGGGCA,-0.287
11,TTTTATAGCATCCTGGGCATTT,-0.741
12,TTGTGCATGGCTAAAGACCGTG,-0.673

# Molecular target: RPS28
# Assay: as above
# Conditions: shRNA
row,Sequence,sensor-assay potency score (higher = more potent)
1,TGATGGATCGGCTCGTGTCGTC,-1.07
2,TTGCGGATGATGGATCGGCTCG,-1.36
3,TTTTACATTGCGGATGATGGAT,-0.481
4,TCGCTCTGACTCCAAAAGGGTG,-1.7
5,TTGGTGACCCTGGCCAGCTTGA,-1.2
6,TTTACATTGCGGATGATGGATC,-1.07
7,TGCACTGTCCCTGAGAACCGGT,-1.07
8,TGTCCCTGAGAACCGGTCCTGC,-1.38
9,AATTCCACGCGCACCTGCGTGC,-0.771
10,TGGATCGGCTCGTGTCGTCCAT,-1.14
11,TCGGCTCGTGTCGTCCATGAAT,-1.75
